Results with a measured potency or affinity are listed apart.

The first assay relates to Klebsiella pneumoniae. Conditions: Concentration 32 ug.mL-1;; ASSAY_TEST Inhibition of Bacterial Growth; detection method Absorption (OD600); MEDIA CAMHB; plate type 384well; NBS; CORNING #3640; time 18 hr.
On to `Cc1cccc(N(Cc2ccccc2F)S(=O)(=O)c2ccc3nncn3c2)c1`, for which the Inhibition is listed as -1.12%.

For the molecule `COc1ccc(-c2cc3c4nn(CC(=O)Nc5cc(OC)cc(OC)c5)c(=O)n4ccn3n2)cc1`, the Inhibition is listed as 0.53%.

For `O=c1c2sccc2n2c(=O)n(Cc3ccc(Br)cc3)nc2n1CCc1ccccc1`, the Inhibition is -2.03%.

With `Cc1cc(Br)ccc1NC(=O)Cn1nc2c(Sc3cccc(F)c3)nccn2c1=O`, the Inhibition amounted to 4.98%.

With `Cc1ccc(NC(=O)Cn2nc3cc(C)nc(Nc4ccc(F)c(C)c4)n3c2=O)cc1`, the Inhibition was determined as 11.85%.

Regarding `CCc1ccc(N(Cc2cccc(F)c2)S(=O)(=O)c2cccn3c(C)nnc23)cc1`, the Inhibition is recorded as 8.24%.

Take `C=Cc1ccc(Cn2nc3c(=O)n(-c4cccc(Cl)c4C)ccn3c2=O)cc1`: the Inhibition is -0.98%.

Consider `CCOc1ccc(-n2ccn3c(SCC(=O)Nc4ccc5c(c4)OCCO5)nnc3c2=O)cc1`, for which the Inhibition was 3.14%.

For `COc1ccc(NC(=O)Cn2nc3c(Sc4ccccc4)nccn3c2=O)cc1Cl`, the Inhibition is given as -2.59%.

As to `O=C(Cn1nc2ccc(-c3ccccc3)nn2c1=O)Nc1cccc(Cl)c1`, the Inhibition stood at 2.74%.

As for `COc1ccc(N(Cc2ccccc2F)S(=O)(=O)c2ccc3nnc(C)n3c2)cc1`, the Inhibition came out at 4.15%.

`CCOC(=O)c1ccc(NC(=O)Cn2nc3ccc(-c4ccc(Cl)cc4)nn3c2=O)cc1`: the Inhibition worked out at 8.58%.

On to `COc1cccc(-n2ccn3c(SCc4cc(C)ccc4C)nnc3c2=O)c1`, for which the Inhibition is recorded as 8.78%.

Consider `Cc1ccc(N(Cc2cccc(C)c2)S(=O)(=O)c2cccn3c(C)nnc23)cc1`, for which the Inhibition is listed as 5.17%.

For the molecule `COc1ccc(NC(=O)Cn2nc3c(SCc4ccc(Cl)cc4)nccn3c2=O)cc1`, the Inhibition was 5.73%.

As to `N#Cc1ccc(NC(=O)Cn2nc3c(SC4CCCCC4)nccn3c2=O)cc1`, the Inhibition was found to be 10.51%.

As for `CCOC(=O)c1ccc(NC(=O)Cn2nc3c(SC4CCCCC4)nccn3c2=O)cc1`, the Inhibition worked out at 11.88%.

Take `O=C(Cn1nc2c(SC3CCCCC3)nccn2c1=O)N1CCN(c2ccccc2)CC1`: the Inhibition is 7.42%.

Consider `COc1cc(NC(=O)Cn2nc3ccc(SCc4ccc(Cl)cc4)nn3c2=O)cc(OC)c1`, for which the Inhibition was 1.27%.

As to `COc1cc(NC(=O)Cn2nc3ccc(SC4CCCCC4)nn3c2=O)cc(OC)c1`, the Inhibition came to 6.28%.

Take `COc1ccc(Cl)cc1NC(=O)Cn1nc2c(Sc3ccc(C)cc3C)nccn2c1=O`: the Inhibition is given as 5.33%.

In the case of `O=c1c2nn(Cc3ccccc3Cl)c(=O)n2ccn1-c1ccccc1`, the Inhibition was found to be 1.78%.

`Cc1ccc(C)c(NC(=O)Cn2nc3c(Sc4ccccc4)nccn3c2=O)c1`: the Inhibition is 3.53%.

On to `Cc1oc(-c2cccc(Cl)c2)nc1CSc1nc2ccccc2n2c(C(C)C)nnc12`, for which the Inhibition was found to be 8.12%.

`COc1cccc(-n2ccn3c(SCC(=O)c4c[nH]c5ccccc45)nnc3c2=O)c1`: the Inhibition is 10.78%.

Take `Cc1cc2nn(CC(=O)Nc3ccc(F)cc3)c(=O)n2c(Nc2ccccc2C)n1`: the Inhibition turned out to be 4.2%.

For `CCOC(=O)c1ccc(NC(=O)Cn2nc3c(N4CCOCC4)nccn3c2=O)cc1`, the Inhibition is 11.56%.

Consider `COc1cc(OC)c(NC(=O)Cn2nc3ccc(Sc4ccc(C)cc4)nn3c2=O)cc1Cl`, for which the Inhibition is recorded as -1.47%.

Regarding `O=C(CSc1nnc2c(=O)n(-c3ccc(F)c(F)c3)ccn12)c1ccccc1Cl`, the Inhibition is listed as 10.86%.

Turning to `Cc1ccc(C)c(Cn2nc3n(CCC(C)C)c(=O)c4sccc4n3c2=O)c1`, the Inhibition is given as 11.36%.

Take `Cc1ccc(-n2ccn3c(SCC(=O)N4CCN(c5ccc(F)cc5)CC4)nnc3c2=O)cc1C`: the Inhibition is given as 1.76%.

With `CCc1nnc2ccc(S(=O)(=O)N(Cc3cccc(F)c3)c3ccc(OC)cc3)cn12`, the Inhibition is -6.85%.

Consider `CC(C)c1nnc2c(=O)n(CC(=O)Nc3cccc(C#N)c3)c3ccccc3n12`, for which the Inhibition came to 14.72%.

Regarding `CCOc1ccc(NC(=O)Cn2nc3c4cc(-c5ccc(Cl)cc5)nn4ccn3c2=O)cc1`, the Inhibition was 10.46%.

For the molecule `CCOc1ccc(NC(=O)Cn2nc3c(Oc4ccc(C)cc4)nccn3c2=O)cc1`, the Inhibition is recorded as 5.41%.

For `O=C(Cn1nc2c(SC3CCCCC3)nccn2c1=O)Nc1cccc(Br)c1`, the Inhibition is on record as -4.59%.

For the molecule `O=S(=O)(c1cccn2cnnc12)N(Cc1cccc(Cl)c1)c1cc(F)cc(F)c1`, the Inhibition is listed as 8.32%.

Take `CCc1ccccc1Sc1nccn2c(=O)n(CC(=O)Nc3ccc(C)cc3C)nc12`: the Inhibition is recorded as 5.62%.

With `O=c1c2sccc2n2c(=O)n(Cc3c(F)cccc3Cl)nc2n1Cc1cccs1`, the Inhibition came to 11.77%.

As for `COC(=O)c1ccc(NC(=O)CSc2nc3ccccc3n3c(C(C)C)nnc23)cc1`, the Inhibition came to 12.96%.

Another assay deals with Candida albicans. Conditions: Concentration 32 ug.mL-1; ASSAY_TEST Inhibition of Fungal Growth; detection method Absorption (OD530).
Regarding `Cc1cccc(N(Cc2ccccc2F)S(=O)(=O)c2ccc3nncn3c2)c1`, the Inhibition amounted to 0.03%.

Consider `COc1ccc(-c2cc3c4nn(CC(=O)Nc5cc(OC)cc(OC)c5)c(=O)n4ccn3n2)cc1`, for which the Inhibition is reported as 33.73%.

For the molecule `O=c1c2sccc2n2c(=O)n(Cc3ccc(Br)cc3)nc2n1CCc1ccccc1`, the Inhibition worked out at 27.87%.

On to `Cc1cc(Br)ccc1NC(=O)Cn1nc2c(Sc3cccc(F)c3)nccn2c1=O`, for which the Inhibition is 6.11%.

In the case of `Cc1ccc(NC(=O)Cn2nc3cc(C)nc(Nc4ccc(F)c(C)c4)n3c2=O)cc1`, the Inhibition came to 7.21%.

In the case of `CCc1ccc(N(Cc2cccc(F)c2)S(=O)(=O)c2cccn3c(C)nnc23)cc1`, the Inhibition is recorded as 0.68%.

On to `C=Cc1ccc(Cn2nc3c(=O)n(-c4cccc(Cl)c4C)ccn3c2=O)cc1`, for which the Inhibition is reported as -0.15%.

As to `CCOc1ccc(-n2ccn3c(SCC(=O)Nc4ccc5c(c4)OCCO5)nnc3c2=O)cc1`, the Inhibition is listed as 6.39%.

Regarding `COc1ccc(NC(=O)Cn2nc3c(Sc4ccccc4)nccn3c2=O)cc1Cl`, the Inhibition was found to be 0.73%.

Regarding `O=C(Cn1nc2ccc(-c3ccccc3)nn2c1=O)Nc1cccc(Cl)c1`, the Inhibition amounted to 18.56%.

With `COc1ccc(N(Cc2ccccc2F)S(=O)(=O)c2ccc3nnc(C)n3c2)cc1`, the Inhibition is -0.01%.

With `CCOC(=O)c1ccc(NC(=O)Cn2nc3ccc(-c4ccc(Cl)cc4)nn3c2=O)cc1`, the Inhibition is -0.49%.

Take `COc1cccc(-n2ccn3c(SCc4cc(C)ccc4C)nnc3c2=O)c1`: the Inhibition worked out at 2.61%.

As for `Cc1ccc(N(Cc2cccc(C)c2)S(=O)(=O)c2cccn3c(C)nnc23)cc1`, the Inhibition was found to be 4.46%.

For the molecule `COc1ccc(NC(=O)Cn2nc3c(SCc4ccc(Cl)cc4)nccn3c2=O)cc1`, the Inhibition is reported as -0.37%.

As to `N#Cc1ccc(NC(=O)Cn2nc3c(SC4CCCCC4)nccn3c2=O)cc1`, the Inhibition turned out to be 3.23%.

In the case of `CCOC(=O)c1ccc(NC(=O)Cn2nc3c(SC4CCCCC4)nccn3c2=O)cc1`, the Inhibition was -1.98%.

Take `O=C(Cn1nc2c(SC3CCCCC3)nccn2c1=O)N1CCN(c2ccccc2)CC1`: the Inhibition stood at 1.71%.

As for `COc1cc(NC(=O)Cn2nc3ccc(SCc4ccc(Cl)cc4)nn3c2=O)cc(OC)c1`, the Inhibition turned out to be 5.86%.

Regarding `COc1cc(NC(=O)Cn2nc3ccc(SC4CCCCC4)nn3c2=O)cc(OC)c1`, the Inhibition amounted to 4.08%.

For `COc1ccc(Cl)cc1NC(=O)Cn1nc2c(Sc3ccc(C)cc3C)nccn2c1=O`, the Inhibition is reported as 2.63%.

Regarding `O=c1c2nn(Cc3ccccc3Cl)c(=O)n2ccn1-c1ccccc1`, the Inhibition is given as 1.76%.

For the molecule `Cc1ccc(C)c(NC(=O)Cn2nc3c(Sc4ccccc4)nccn3c2=O)c1`, the Inhibition was found to be 1.24%.

As to `Cc1oc(-c2cccc(Cl)c2)nc1CSc1nc2ccccc2n2c(C(C)C)nnc12`, the Inhibition was determined as 1.38%.

As to `COc1cccc(-n2ccn3c(SCC(=O)c4c[nH]c5ccccc45)nnc3c2=O)c1`, the Inhibition is on record as 4.57%.

As for `Cc1cc2nn(CC(=O)Nc3ccc(F)cc3)c(=O)n2c(Nc2ccccc2C)n1`, the Inhibition worked out at 1.24%.

For `CCOC(=O)c1ccc(NC(=O)Cn2nc3c(N4CCOCC4)nccn3c2=O)cc1`, the Inhibition is 3.03%.

Turning to `COc1cc(OC)c(NC(=O)Cn2nc3ccc(Sc4ccc(C)cc4)nn3c2=O)cc1Cl`, the Inhibition is listed as 29.33%.

`O=C(CSc1nnc2c(=O)n(-c3ccc(F)c(F)c3)ccn12)c1ccccc1Cl`: the Inhibition came to 3.43%.

Take `Cc1ccc(C)c(Cn2nc3n(CCC(C)C)c(=O)c4sccc4n3c2=O)c1`: the Inhibition amounted to 0.71%.

For `Cc1ccc(-n2ccn3c(SCC(=O)N4CCN(c5ccc(F)cc5)CC4)nnc3c2=O)cc1C`, the Inhibition is given as 0.36%.

With `CCc1nnc2ccc(S(=O)(=O)N(Cc3cccc(F)c3)c3ccc(OC)cc3)cn12`, the Inhibition amounted to 1.92%.

Take `CC(C)c1nnc2c(=O)n(CC(=O)Nc3cccc(C#N)c3)c3ccccc3n12`: the Inhibition worked out at 2.88%.

For `CCOc1ccc(NC(=O)Cn2nc3c4cc(-c5ccc(Cl)cc5)nn4ccn3c2=O)cc1`, the Inhibition was found to be 5.03%.

In the case of `CCOc1ccc(NC(=O)Cn2nc3c(Oc4ccc(C)cc4)nccn3c2=O)cc1`, the Inhibition is on record as 0.26%.

With `O=C(Cn1nc2c(SC3CCCCC3)nccn2c1=O)Nc1cccc(Br)c1`, the Inhibition came to 26.25%.

Take `O=S(=O)(c1cccn2cnnc12)N(Cc1cccc(Cl)c1)c1cc(F)cc(F)c1`: the Inhibition was determined as 1.62%.

Consider `CCc1ccccc1Sc1nccn2c(=O)n(CC(=O)Nc3ccc(C)cc3C)nc12`, for which the Inhibition is recorded as 1.23%.

Consider `O=c1c2sccc2n2c(=O)n(Cc3c(F)cccc3Cl)nc2n1Cc1cccs1`, for which the Inhibition is given as -0.79%.

On to `COC(=O)c1ccc(NC(=O)CSc2nc3ccccc3n3c(C(C)C)nnc23)cc1`, for which the Inhibition is 4.43%.
